Lassa entry inh – blocks Lassa virus binding to or entry into cells | Potency, µM (series often up to 37.9 µM), most hits filed as inhibitors | Lassa virus pseudotype entry inhibition, cell reporter | actives 1.2% (n = 300,000); calls by dose curve; tested in HEK293 cells; also: nearly all actives have a fitted effect of over 50% in size
HCV inhibitor – inhibitors of hepatitis C virus infection; actives 3.4% (n = 340,000); Huh7.5.1 HCVcc-Cre infection, luciferase reporter, 44 h; Potency, µM (top dose mostly 41.8 µM), hits mostly inhibitors; active = well fitted inhibition curve with a large enough effect; inconclusive = small, poorly fitted or top-dose-only effect, or another doubt; inactive = no such curve, though single readings can be large or run the other way
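After 44 h co-culture of compound, cells and HCVcc-Cre (~0.5 moi), substrate is added for 15 min at room temperature and luciferase measured over 15 sec. Cells were seeded at 1,000/well and pre-cultured 4 h.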
Marburg entry inh – Marburg virus entry inhibition | Marburg virus pseudotyped entry inhibition, cell reporter | Potency, µM (highest dose often 37.8 µM), usual class: inhibitors | actives 1.8% (n = 300,000); calls by dose curve; tested in HEK293 cells
FMDV inh – foot and mouth disease virus antiviral activity; FMDV antiviral cell-based qHTS; Potency, µM (titrated, usually from 57.9 µM), hits mostly inhibitors; actives 1.2% (n = 410,000); AID 1159524; calls by dose curve; tested in HEK293T cells; also: read-out not given here; nearly all actives have a fitted effect of over 45% in size
Shiga toxin inh – Shiga toxin inhibition; Vero cells, Shiga toxin protein synthesis inhibition reporter; inhibition, % at 38.7 µM; actives 9.2% (n = 290,000); AID 2315; in the data active = inhibition mostly above about 28%, no sharp cut-off; inactive = mostly below about 43%
Cycloheximide cs – counter-screen for Shiga toxin inhibitors: cycloheximide protein synthesis inhibition; cell reporter, cycloheximide protein synthesis inhibition counterscreen; max response, %; actives 12% (n = 300,000); AID 2314; in the data active = max response mostly above about 13%, no sharp cut-off; inactive = mostly below about 14%; also: read at 38.3 µM for the half of the compounds with a filed dose
Hits are given with their value; [ ] = remark or other dose. Most compounds without a hit are left out; they make up all but 13% or so of the library.

For NS(=O)(=O)c1ccc(CNC(=O)/C=C/c2cccc(Cl)c2)cc1 the results were Lassa entry inh inactive, HCV inhibitor inactive, Marburg entry inh inactive, FMDV inh inactive, Shiga toxin inh inactive and Cycloheximide cs inactive.
For CCc1cccc(C)c1NC(=O)CSc1nnc(CC)n2c1cc1occc12 the results were Lassa entry inh inactive and FMDV inh 22µM.
For CC(=O)N(\C=C/C=C/C=C1\Sc2ccccc2C1=O)c1ccccc1 the results were Lassa entry inh inactive, HCV inhibitor inconclusive, Marburg entry inh inconclusive, FMDV inh inactive, Shiga toxin inh 115 and Cycloheximide cs 59.
For CC[C@H]1CC2CN3CCc4c([nH]c5cc(OC)ccc45)[C@](C(=O)OC)(C2)[C@H]13 the results were HCV inhibitor 35µM and FMDV inh inactive.
`CS(=O)(=O)c1ccc2nc(NC(=O)c3ccc(NS(=O)(=O)c4cccc([N+](=O)[O-])c4)cc3)sc2c1` gave HCV inhibitor inactive, FMDV inh inactive, Shiga toxin inh inactive and Cycloheximide cs inactive.
Screening CCc1nn(C(C)C(=O)NCCN2CCCCCC2)c(=O)c2cc3occc3n12 (centres undefined) returned Lassa entry inh inactive, HCV inhibitor inconclusive, Marburg entry inh inconclusive, FMDV inh inactive, Shiga toxin inh inactive and Cycloheximide cs inactive.
Screening CCC(C)c1c(O)nc(SCc2ccccc2)[nH]c1=O (centres undefined) returned Lassa entry inh inactive, HCV inhibitor inactive, Marburg entry inh inactive, FMDV inh inactive, Shiga toxin inh inactive and Cycloheximide cs inactive.
For CC(OC(=O)Cc1c[nH]c2ccccc12)C(=O)N(C)c1ccccc1 (centres undefined) the results were Lassa entry inh inconclusive, HCV inhibitor inactive[8.37 µM], Marburg entry inh inactive and FMDV inh inactive.
`Cc1ccc(C)c(NC(=O)COc2cccc3c2CCN(Cc2ccccc2C)C3=O)c1` gave Lassa entry inh inconclusive, HCV inhibitor inactive, Marburg entry inh inconclusive, FMDV inh inactive, Shiga toxin inh inactive and Cycloheximide cs inactive.
Screening O=C(CN1CCCC1)Nc1ccc(Br)cc1[N+](=O)[O-] returned HCV inhibitor inactive, FMDV inh inactive and Cycloheximide cs 27.
Screening COC(=O)c1c[nH]c2c1-c1cc(C(=O)OCc3ccccc3)n(S(=O)(=O)c3ccc(C)cc3)c1C(=O)C2=O returned Lassa entry inh inconclusive, HCV inhibitor inconclusive, Marburg entry inh inactive and FMDV inh 7.9µM.
COc1ccc(N2CCN(C(=O)COCc3cc(-c4ccc5c(c4)OCO5)on3)CC2)cc1 was read as Lassa entry inh inactive, HCV inhibitor inactive, Marburg entry inh inactive, FMDV inh inactive, Shiga toxin inh inactive and Cycloheximide cs inactive.
For Cc1ccc(C(=O)OCC(=O)N2CCc3ccccc32)cc1 the results were Lassa entry inh inconclusive, HCV inhibitor inactive, Marburg entry inh inactive, FMDV inh inactive, Shiga toxin inh 152 and Cycloheximide cs 34.
COC(=O)C[C@H]1C[C@@H]2c3cc(NC(=O)Nc4ccc(F)cc4)ccc3O[C@@H]2[C@@H](CO)O1 was read as FMDV inh inactive.
`O=[N+]([O-])c1ccc(Sc2cccc[n+]2[O-])c2nonc12` gave Lassa entry inh inconclusive, HCV inhibitor 10µM, Marburg entry inh inconclusive, FMDV inh 6.3µM, Shiga toxin inh inactive and Cycloheximide cs inactive.
Screening O=C(Nc1ccc2c(c1)OCO2)C1CC1 returned Lassa entry inh inactive, HCV inhibitor inactive, Marburg entry inh inconclusive and FMDV inh inactive.
Screening COc1cccc(CN(C)C(=O)CC2C(=O)NCCN2C2Cc3ccccc3C2)c1 (centres undefined) returned Lassa entry inh inactive, HCV inhibitor inactive, Marburg entry inh inactive, FMDV inh inactive, Shiga toxin inh inactive and Cycloheximide cs inactive.
For COc1ccc(N2CC(C(=O)N[C@H](C(=O)NC3CCCC3)C(C)C)CC2=O)cc1 (some centres undefined) the results were Lassa entry inh inactive, HCV inhibitor inactive, Marburg entry inh inactive, FMDV inh inactive, Shiga toxin inh inactive and Cycloheximide cs inactive.
Screening CCC(=O)c1cn(Cc2ccc(C#N)cc2)c2ccccc12 returned Lassa entry inh inactive, HCV inhibitor inconclusive, Marburg entry inh inactive, FMDV inh inconclusive, Shiga toxin inh inactive and Cycloheximide cs inactive.
For CC(C)CN(C(=O)CN1CC=C(c2ccccc2)CC1)c1c(N)n(CC(C)C)c(=O)[nH]c1=O the results were Lassa entry inh inactive, HCV inhibitor 3.55µM, Marburg entry inh inactive, FMDV inh inactive, Shiga toxin inh inactive and Cycloheximide cs inactive.
Screening CCCS(=O)(=O)c1nnnn1-c1cccc(OC)c1 returned Lassa entry inh inactive, HCV inhibitor 8.9µM, Marburg entry inh 26µM, FMDV inh 28µM, Shiga toxin inh inactive and Cycloheximide cs inactive.
`CC(=C/c1ccccc1)/C=N/NC(=O)c1cccs1` gave Lassa entry inh inconclusive, HCV inhibitor inactive, Marburg entry inh inconclusive, FMDV inh inactive, Shiga toxin inh 78 and Cycloheximide cs 36.
For CN(C)c1ccc(/C=C/C=C2/SC(=S)N(c3ccccc3)C2=O)cc1 the results were Lassa entry inh inactive, HCV inhibitor inactive, Marburg entry inh inactive, FMDV inh inconclusive, Shiga toxin inh 88 and Cycloheximide cs 33.
`CCn1ncc([N+](=O)[O-])c1C(=O)n1nc(C)cc1C` gave Lassa entry inh inconclusive, HCV inhibitor inactive, Marburg entry inh inconclusive, FMDV inh inactive, Shiga toxin inh 112 and Cycloheximide cs 45.
CCOc1cc(CNCc2ccncc2)cc(Br)c1OCc1ccc(F)cc1 was read as Lassa entry inh inactive, HCV inhibitor 10µM, Marburg entry inh inconclusive, FMDV inh 15.8µM, Shiga toxin inh inactive and Cycloheximide cs inactive.
For CCOC(=O)Cn1c(CN(C)Cc2ccccc2)nc2c1c(=O)n(C)c(=O)n2C the results were Lassa entry inh inactive, HCV inhibitor inconclusive, Marburg entry inh inactive and FMDV inh 14µM.
CCC(C)N(C(=O)CSc1nnc(-c2cccs2)n1C1CC1)C1CCS(=O)(=O)C1 (centres undefined) was read as Lassa entry inh inconclusive, HCV inhibitor inactive, Marburg entry inh inactive and FMDV inh inactive.
Screening Cc1cc(C)c(NC(=O)CCCn2c(C)c3cnn(-c4ccccc4)c(=O)c3c2C)c(C)c1 returned Lassa entry inh inactive, Marburg entry inh inactive and FMDV inh inactive.
Cc1ccc(N2C(=S)SC3CS(=O)(=O)CC32)cc1 (centres undefined) was read as Lassa entry inh inactive, HCV inhibitor inactive, Marburg entry inh inactive, FMDV inh inactive, Shiga toxin inh inactive and Cycloheximide cs inactive.
COc1ccc(-c2cc(CCCC(=O)NCCc3cc(OC)ccc3OC)no2)cc1 was read as Lassa entry inh inactive, HCV inhibitor 10µM, Marburg entry inh inconclusive, FMDV inh inconclusive, Shiga toxin inh inactive and Cycloheximide cs inactive.
`CCC(=O)N1CCc2cc(Br)cc(S(=O)(=O)N3CCN(c4cc(C)ccc4C)CC3)c21` gave Lassa entry inh inconclusive, Marburg entry inh inactive and FMDV inh inactive.
Screening CCc1cccc(C)c1Nc1c(-c2cccc(O)c2)nc2cnccn12 returned Lassa entry inh inactive, Marburg entry inh inactive and FMDV inh inconclusive.

Source: PubChem BioAssay
